This is an account of results in PubChem BioAssay (Tox21).

Assay [1] in a line: qHTS assay to identify small molecule agonists of the peroxisome proliferator-activated receptor delta (PPARd) signaling pathway - cell viability counter screen (AID 743211; active = well fitted curve in the direction sought with a large enough effect in the repeat runs; an effect the other way counts as inactive or inconclusive; also: nearly all actives have a fitted effect of over 55% in size). The procedure, abridged: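 Following 5 h plating at 37 C and 5% CO2, PPARd UAS-bla HEK293H cells took up test compounds for 17 h. Viability was quantified by luminescence 30 min after CellTiter-Glo addition at room temperature.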
For orientation: In qHTS, concentration-response curves come from the screen itself.

Assay [2] is described as follows: qHTS assay to identify small molecule antagonists of the peroxisome proliferator-activated receptor delta (PPARd) signaling pathway - cell viability counter screen (AID 743213; active = well fitted curve in the direction sought with a large enough effect in the repeat runs; an effect the other way counts as inactive or inconclusive; also: nearly all actives have a fitted effect of over 50% in size). Put shortly:
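In this counter screen, HEK293H cells carrying a UAS-beta-lactamase reporter are co-treated with test compounds and 300 nM L165041 (final) for 17 h at 37 C; cell viability is quantified by CellTiter-Glo luminescence.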

A short description of assay [3]: qHTS assay to identify small molecule agonists of the farnesoid-X-receptor (FXR) signaling pathway - cell viability counter screen (AID 743218; active = well fitted curve in the direction sought with a large enough effect in the repeat runs; an effect the other way counts as inactive or inconclusive; also: nearly all actives have a fitted effect of over 45% in size). The procedure, abridged: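 FXR-UAS-bla HEK 293T cells exposed to compounds for 16 h at 37C. Cytotoxicity read in the same wells by CellTiter-Glo luminescence after 30 min at room temperature, following the beta-lactamase FRET read.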

Assay [4] in a line: qHTS assay to identify small molecule antagonists of the farnesoid-X-receptor (FXR) signaling pathway - cell viability counter screen (AID 743221; active = well fitted cell-killing curve with a large enough effect in the repeat runs, not every such curve was filed as active; also: nearly all actives have a fitted effect of over 50% in size). Put shortly:
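Compound effects on cell number were measured as CellTiter-Glo luminescence in HEK 293T cells expressing FXR-UAS-bla, after 16 h at 37 C with 50 uM CDCA (final).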

Assay [5] in a line: qHTS assay to identify small molecule antagonists of the vitamin D receptor (VDR) signaling pathway - cell viability counter screen (AID 743225; active = well fitted curve in the direction sought with a large enough effect in the repeat runs; an effect the other way counts as inactive or inconclusive; also: nearly all actives have a fitted effect of over 50% in size). Put shortly:
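In this counter screen, VDR-bla HEK 293T cells receive test compound plus 3 nM final calcitriol for 16 h at 37C. Room-temperature steps of 2 h with the beta-lactamase substrate, then 30 min with CellTiter-Glo, precede the luminescence read.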

The nature of assay [6]: qHTS assay to identify small molecule agonists of the NFkB signaling pathway - cell viability counter screen (AID 1159515). Also: series mostly up to about 61 µM; nearly all actives have a fitted effect of over 55% in size. The procedure, abridged:
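NFkB-bla ME-180 cells, 2,000/well, plated overnight at 37 C; compound added for 5 hr at 37 C. Viability read in the same wells as the bla reporter, by CellTiter-Glo luminescence after 30 min at room temperature.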

Assay [7] is described as follows: qHTS assay to identify small molecule agonists of the endoplasmic reticulum stress response signaling pathway (AID 1159516; active = well fitted activation curve with a large enough effect in the signal ratio in the repeat runs, not every such curve was filed as active; the % refers to the signal ratio; also: potency is read from the fitted curve at half-maximal effect). Put shortly:
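CellSensor ESRE-bla HeLa cells, 1,500 per well, plated overnight, then exposed to compounds for 5 hr at 37 C. Beta-lactamase reporter read with LiveBLAzer B/G FRET substrate after 2 hr at room temperature, 405 nm excitation, 460 and 530 nm emission.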

Assay [8] can be described thus: qHTS assay to identify small molecule agonists of the endoplasmic reticulum stress response signaling pathway - cell viability counter screen (AID 1159517).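 Also: HeLa cells carrying an ER stress response element beta-lactamase reporter; series mostly up to about 61 µM; nearly all actives have a fitted effect of over 50% in size.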 The procedure, abridged:
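Cells, HeLa ESRE-bla; density, 1,500/well; dosing, 5 hr at 37 C, 5% CO2; readout, CellTiter-Glo luminescence after 30 min RT.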

Assay [9] in a line: qHTS assay to identify small molecule antagonists of the retinoid-related orphan receptor gamma (ROR-gamma) signaling pathway - cell viability counter screen (AID 1159520; active = well fitted curve in the direction sought with a large enough effect in the repeat runs; an effect the other way counts as inactive or inconclusive; also: nearly all actives have a fitted effect of over 50% in size). The procedure, abridged:
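Cytotoxicity was read from cellular ATP (CellTiter-Glo luminescence) after 16 hr at 37 C with 1 uM doxycycline induction. The inducer was added 2 hr after compound transfer to Tet-on ROR gamma CHO cells.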

Assay [10] can be described thus: qHTS assay to identify small molecule agonists of the AP-1 signaling pathway - cell viability counter screen (AID 1159525). Also: nearly all actives have a fitted effect of over 55% in size. The procedure, abridged:
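Luminescent ATP readout (Cell Titer Glo, 30 min RT), normalised to DMSO and tetra n-octyl ammonium bromide controls. Cells were ME-180 AP-1-bla in 0.5% dialyzed FBS Opti-MEM, with a 5 h, 37 °C compound exposure.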

The target of assay [11] is Vitamin D3 receptor (Homo sapiens) (UniProt P11473). Kind of assay: qHTS assay to identify small molecule antagonists of the vitamin D receptor (VDR) signaling pathway (AID 743223; active = well fitted inhibition curve with a large enough effect in the signal ratio in the repeat runs, not every such curve was filed as active; the % refers to the signal ratio). The procedure, abridged: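 Beta-lactamase activity in VDR-bla cells is measured by FRET substrate fluorescence (2 h, room temperature) after cells spend 16 h at 37C with test compound and 3 nM final 1alpha,25-dihydroxyvitamin D3.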
Sequence of Vitamin D3 receptor (Homo sapiens) (P11473 whole entry, looked up): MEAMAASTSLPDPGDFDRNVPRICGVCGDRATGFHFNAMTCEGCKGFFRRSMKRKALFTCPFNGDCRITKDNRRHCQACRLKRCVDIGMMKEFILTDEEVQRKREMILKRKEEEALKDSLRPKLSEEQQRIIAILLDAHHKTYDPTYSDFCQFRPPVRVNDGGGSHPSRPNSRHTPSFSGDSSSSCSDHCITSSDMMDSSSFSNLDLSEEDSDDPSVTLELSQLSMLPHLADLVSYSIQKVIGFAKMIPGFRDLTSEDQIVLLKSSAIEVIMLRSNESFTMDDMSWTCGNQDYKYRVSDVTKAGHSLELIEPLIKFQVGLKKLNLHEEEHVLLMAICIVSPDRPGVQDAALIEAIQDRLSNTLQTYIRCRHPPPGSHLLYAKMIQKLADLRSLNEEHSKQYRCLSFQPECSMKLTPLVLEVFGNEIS

Assay [12] is described as follows: qHTS assay to identify small molecule agonists of the vitamin D receptor (VDR) signaling pathway - cell viability counter screen (AID 743224; active = well fitted curve in the direction sought with a large enough effect in the repeat runs; an effect the other way counts as inactive or inconclusive). Put shortly: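 VDR-bla cells, 4 h after plating, exposed to compounds for 16 h at 37C; viability then read in the same wells as CellTiter-Glo luminescence after 30 min at room temperature, following the bla FRET read.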

The nature of assay [13]: qHTS assay to identify small molecule agonists of the AP-1 signaling pathway (AID 1159526).
In assay [14] the target is Peroxisome proliferator-activated receptor delta (Homo sapiens) (UniProt Q03181). The assay can be described thus: qHTS assay to identify small molecule agonists of the peroxisome proliferator-activated receptor delta (PPARd) signaling pathway (AID 743212). Put shortly: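 HEK293H UAS-bla reporter cells, human PPARd system; compounds delivered in DMSO after 5 h plating, then at 37 C. Beta-lactamase FRET read, 2 h RT substrate step.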
Sequence of Peroxisome proliferator-activated receptor delta (Homo sapiens) (Q03181 whole entry, looked up): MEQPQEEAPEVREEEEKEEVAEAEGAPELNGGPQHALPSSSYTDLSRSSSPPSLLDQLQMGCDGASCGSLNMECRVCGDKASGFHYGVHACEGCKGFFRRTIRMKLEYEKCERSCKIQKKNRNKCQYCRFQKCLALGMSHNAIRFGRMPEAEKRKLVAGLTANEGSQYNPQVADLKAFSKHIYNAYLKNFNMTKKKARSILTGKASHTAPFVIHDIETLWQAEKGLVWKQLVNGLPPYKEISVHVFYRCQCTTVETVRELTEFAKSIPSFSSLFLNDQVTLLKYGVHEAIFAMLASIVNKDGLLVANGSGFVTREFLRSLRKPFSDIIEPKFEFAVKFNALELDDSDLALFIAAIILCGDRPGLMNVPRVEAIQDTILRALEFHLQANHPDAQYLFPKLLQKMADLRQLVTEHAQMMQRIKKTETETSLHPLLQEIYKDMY

In assay [15] the target is Bile acid receptor (Homo sapiens) (UniProt Q96RI1). Kind of assay: qHTS assay to identify small molecule antagonists of the farnesoid-X-receptor (FXR) signaling pathway (AID 743217; active = well fitted inhibition curve with a large enough effect in the signal ratio in the repeat runs, not every such curve was filed as active; the % refers to the signal ratio). The procedure, abridged:
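FXR-UAS-bla HEK 293T cells (beta-lactamase reporter) given compound plus chenodeoxycholic acid (50 uM final), 16 h at 37C. LiveBLAzer B/G FRET substrate added for 2 h at room temperature; fluorescence read.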

For assay [16], the target named is Vitamin D3 receptor (Homo sapiens) (UniProt P11473). The assay can be described thus: qHTS assay to identify small molecule agonists of the vitamin D receptor (VDR) signaling pathway (AID 743222). Put shortly: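 VDR-bla cells plated 4 h at 37 C, then exposed to compounds for 16 h at 37 C. Beta-lactamase reporter activity measured by fluorescence after 2 h room-temperature loading with LiveBLAzer B/G FRET substrate.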

Assay [17] addresses Peroxisome proliferator-activated receptor delta (Homo sapiens) (UniProt Q03181). The assay can be described thus: qHTS assay to identify small molecule antagonists of the peroxisome proliferator-activated receptor delta (PPARd) signaling pathway (AID 743215; active = well fitted inhibition curve with a large enough effect in the signal ratio in the repeat runs, not every such curve was filed as active; the % refers to the signal ratio;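 also: cells stimulated with agonist L165041 at 300 nM final during compound exposure; series mostly up to about 62 µM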). Put shortly:
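PPARd-bla HEK293H cells (UAS-bla reporter) preincubated 5 h, then given compound plus 300 nM final L165041 agonist for 17 h at 37 C. Beta-lactamase activity read by LiveBLAzer B/G FRET substrate fluorescence after 2 h at room temperature.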

The target of assay [18] is Bile acid receptor (Homo sapiens) (UniProt Q96RI1). The assay can be described thus: qHTS assay to identify small molecule agonists of the farnesoid-X-receptor (FXR) signaling pathway (AID 743220; active = well fitted activation curve with a large enough effect in the signal ratio in the repeat runs, not every such curve was filed as active; the % refers to the signal ratio). The procedure, abridged: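 Beta-lactamase reporter under UAS control in GeneBLAzer FXR HEK 293T cells (5000/well) measured with LiveBLAzer FRET substrate after 2 h at room temperature. Compound exposure lasted 16 h at 37C.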
Sequence of Bile acid receptor (Homo sapiens) (Q96RI1 whole entry, looked up): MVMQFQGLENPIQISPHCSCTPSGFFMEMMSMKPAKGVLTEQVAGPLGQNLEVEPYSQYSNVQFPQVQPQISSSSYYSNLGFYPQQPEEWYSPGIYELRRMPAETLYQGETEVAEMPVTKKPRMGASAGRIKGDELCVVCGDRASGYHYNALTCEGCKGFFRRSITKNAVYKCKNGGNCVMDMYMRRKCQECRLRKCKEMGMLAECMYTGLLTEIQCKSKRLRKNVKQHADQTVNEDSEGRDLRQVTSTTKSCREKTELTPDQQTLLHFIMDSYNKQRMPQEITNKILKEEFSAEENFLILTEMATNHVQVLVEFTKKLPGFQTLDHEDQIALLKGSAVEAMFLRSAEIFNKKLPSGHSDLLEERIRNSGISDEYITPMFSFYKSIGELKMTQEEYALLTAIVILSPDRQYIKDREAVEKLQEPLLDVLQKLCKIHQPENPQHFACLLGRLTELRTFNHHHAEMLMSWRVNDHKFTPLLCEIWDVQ

For assay [19], the target named is Retinoic acid receptor RXR-alpha (Homo sapiens) (UniProt P19793). Kind of assay: qHTS assay to identify small molecule agonists of the RXR signaling pathway (AID 1159527). Also: nearly all actives have a fitted effect of over 35% in size. The procedure, abridged:
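Fluorescence ratio readout (460 vs 530 nm) from GeneBLAzer RXR-alpha HEK 293T cells after 16 hr compound treatment; cells seeded 5 hr beforehand in low-serum, charcoal-stripped medium.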

Inconclusive results are not listed. Values without a mark were called inactive. Active and inactive are the calls of the source. Unless noted, calls follow the shape of the full dose curve.

Sequence of Retinoic acid receptor RXR-alpha (Homo sapiens) (P19793 whole entry, looked up): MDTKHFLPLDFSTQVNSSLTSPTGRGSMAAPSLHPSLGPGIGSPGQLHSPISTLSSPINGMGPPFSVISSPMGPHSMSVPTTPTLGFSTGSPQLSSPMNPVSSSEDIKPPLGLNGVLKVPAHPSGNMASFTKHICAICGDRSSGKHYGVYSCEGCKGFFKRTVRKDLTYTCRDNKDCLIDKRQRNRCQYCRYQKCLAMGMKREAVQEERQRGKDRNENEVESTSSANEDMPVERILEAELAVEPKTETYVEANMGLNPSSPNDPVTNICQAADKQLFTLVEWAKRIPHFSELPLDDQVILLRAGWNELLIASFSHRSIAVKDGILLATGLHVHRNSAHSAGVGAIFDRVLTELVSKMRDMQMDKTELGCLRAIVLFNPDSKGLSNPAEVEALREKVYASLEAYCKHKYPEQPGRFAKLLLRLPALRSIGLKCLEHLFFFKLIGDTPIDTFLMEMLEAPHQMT

As for `Oc1cccc(Cl)c1Cl`, the Potency result in [1], in [2], in [3], in [4], in [5] and in assay [6] was “inactive” each time. Further, the Potency entry in assay [7], in [8], in assay [9] and in assay [10] was “inactive” throughout.

Take `c1ccc2nc(N3CCNCC3)ccc2c1`: the Potency entry in [11], in assay [12], in [5], in assay [6], in [7] and in [8] was “inactive” throughout. The Potency entry in [9], in assay [10] and in [13] was “inactive” throughout.

Consider `Cc1cc2c3c(c1)C(c1ccccc1)=N[C@@H](NC(=O)c1ccncc1)C(=O)N3CC2`, for which the Potency result in assay [1], in [14], in [2], in assay [15], in assay [3] and in [4] was “inactive” in each case. Also, the Potency entry in [16], in [12], in assay [5], in assay [6], in assay [7] and in [8] was “inactive” each time. In addition, the Potency entry in [9], in assay [10] and in assay [13] was “inactive” each time.

In the case of `CCC1COC(Cn2cncn2)(c2ccc(Cl)cc2Cl)O1` (configuration not stated), the Potency entry in [1], in [14], in assay [2], in assay [17], in [3] and in assay [16] was “inactive” throughout. Further, the Potency result in assay [11], in assay [12], in [5], in assay [6], in assay [7] and in assay [8] was “inactive” each time. Further, the Potency result in assay [9], in [10] and in [13] was “inactive” throughout.

Turning to `CC(=O)[O-].CC(=O)[O-].O.O.O.[Pb+2]`, the Potency result in assay [1], in assay [4], in assay [12], in assay [5], in assay [6] and in assay [8] was “inactive” in each case. In addition, the Potency result in [9], in [10] and in [13] was “inactive” each time. In addition, the Potency in assay [7] is 77.6 nM (active).

As to `CCOC(=O)CCN(SN(C)C(=O)Oc1cccc2c1OC(C)(C)C2)C(C)C`, the Potency result in assay [1], in assay [14], in [2], in [15], in assay [18] and in assay [4] was “inactive” in each case. The Potency result in assay [12], in assay [5], in [6], in [7], in [8] and in assay [10] was “inactive” in each case.

On to `CCCCN(CCCC)C(=S)S`, for which the Potency entry in [1], in [2], in assay [3], in [4], in [16] and in assay [12] was “inactive” each time. Also, the Potency entry in [5], in assay [6], in assay [7], in assay [8] and in assay [10] was “inactive” in each case.

For the compound `CC(Cl)CCl` (configuration not stated), the Potency entry in assay [1], in assay [14], in assay [2], in [17], in assay [3] and in assay [16] was “inactive” throughout. Moreover, the Potency result in assay [11], in assay [12], in [5], in assay [6], in assay [7] and in assay [8] was “inactive” each time. In addition, the Potency entry in assay [10] and in assay [13] was “inactive” in each case.

As to `N#Cc1ccc(N(CC(N)=O)CC(F)(F)F)cc1C(F)(F)F`, the Potency result in [1], in assay [14], in assay [2], in assay [15], in assay [18] and in [4] was “inactive” in each case. The Potency entry in [16], in assay [11], in assay [12], in [5], in [6] and in assay [7] was “inactive” in each case. The Potency entry in assay [8], in [10], in [13] and in assay [19] was “inactive” throughout.

Regarding `Oc1ccc(Cl)c(Cl)c1`, the Potency entry in [1], in [14], in assay [2], in assay [17], in assay [3] and in assay [4] was “inactive” each time. The Potency entry in [16], in assay [12], in assay [5], in assay [6], in [7] and in assay [8] was “inactive” each time. Also, the Potency entry in assay [10], in assay [13] and in assay [19] was “inactive” in each case.
